Source: PubChem BioAssay (NCI)
This is part of a sample that, as a whole, favours compounds with a hit. Of some 83,000 tested, about 20% had one in any assay.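 96-well plates, one dose, 48 hours. Percent growth reported; active if below 10.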 Calls of active or inactive are those of the source.

Columns and labels:
Assay in all cases: NCI-60 one-dose screen, 48 h (100 = growth as untreated, 0 = no growth, -100 = all killed)
Conditions in all cases: 10 µM unless noted
NCI-H23 lung = test system: NCI-H23 lung
NCI-H226 lung = test system: NCI-H226 lung
NCI-H322M lung = test system: NCI-H322M lung
HOP-62 NSCLC = test system: HOP-62 NSCLC
NCI-H460 lung = test system: NCI-H460 lung
HOP-92 NSCLC = test system: HOP-92 NSCLC
NCI-H522 lung = test system: NCI-H522 lung
A549/ATCC NSCLC = test system: A549/ATCC NSCLC
786-0 renal = test system: 786-0 renal
COLO 205 colon = test system: COLO 205 colon

Measured: growth

COc1cc(F)c(-c2nc3c(C)cccc3n2Cc2c(F)cccc2F)c(F)c1
inactive: NCI-H23 lung 79.8% | NCI-H226 lung 88.7% | NCI-H322M lung 87.5% | HOP-62 NSCLC 83.3% | NCI-H460 lung 77.8% | HOP-92 NSCLC 81.3% | NCI-H522 lung 73.4% | A549/ATCC NSCLC 69.1% | 786-0 renal 85.7% | COLO 205 colon 98%

CNc1cccc2c1C(=O)c1cccc(N)c1C2=O
inactive: NCI-H23 lung 76.3% | NCI-H226 lung 82.4% | NCI-H322M lung 75.3% | HOP-62 NSCLC 89.3% | NCI-H460 lung 52.4% | HOP-92 NSCLC 20.5% | NCI-H522 lung 62.3% | A549/ATCC NSCLC 59.8% | 786-0 renal 38%
active: COLO 205 colon 7.33%

CCOC(=O)/C=C1\SC(=Nc2ccc(C#N)cc2)N(CCN2C(=O)/C(=C/C(=O)OCC)SC2=Nc2ccc(C#N)cc2)C1=O
inactive: NCI-H23 lung 52% | NCI-H226 lung 92.9% | NCI-H322M lung 86.6% | HOP-62 NSCLC 51.3% | NCI-H460 lung 31.6% | HOP-92 NSCLC 80.4% | NCI-H522 lung 36.4% | A549/ATCC NSCLC 77.5% | 786-0 renal 48.5% | COLO 205 colon 18.6%

CCCCn1c(=O)c(/C=C/C(=O)/C=C/c2cc3ccccc3n(CCCC)c2=O)cc2ccccc21
inactive: NCI-H322M lung 49.6% | HOP-62 NSCLC 49% | HOP-92 NSCLC 64.4%
active: NCI-H23 lung -7.39% | NCI-H226 lung -22.8% | NCI-H460 lung 5.91% | NCI-H522 lung 5.74% | A549/ATCC NSCLC -0.936% | 786-0 renal -63% | COLO 205 colon -22%

O=C(Nc1cc(Nc2ncccc2-c2ncnc3nc[nH]c23)ccc1F)c1cc(C(F)(F)F)cc(C(F)(F)F)c1
inactive: NCI-H226 lung 16.8% | NCI-H322M lung 46.7% | NCI-H522 lung 11.7%
active: NCI-H23 lung -3.98% | HOP-62 NSCLC -14.4% | NCI-H460 lung -30.4% | HOP-92 NSCLC -31.3% | A549/ATCC NSCLC 0.774% | 786-0 renal -3.09% | COLO 205 colon -60.2%

COc1ccc(/C=C/C(=O)C(CC2CCC2)C(=O)/C=C/c2ccc(OC)c(OC)c2)cc1OC
inactive: NCI-H322M lung 10.6%
active: NCI-H23 lung 3.1% | NCI-H226 lung -0.278% | HOP-62 NSCLC -39% | NCI-H460 lung -30.3% | HOP-92 NSCLC -5.24% | NCI-H522 lung -38.2% | A549/ATCC NSCLC -47% | 786-0 renal -44.6% | COLO 205 colon -53.7%

Nn1c(SCC(=O)Nc2ccc(Cl)cc2)nnc1-c1cc(F)c(Cl)cc1Cl
inactive: NCI-H23 lung 93% | NCI-H226 lung 93.5% | NCI-H322M lung 80.2% | HOP-62 NSCLC 55.8% | NCI-H460 lung 90% | HOP-92 NSCLC 76.6% | NCI-H522 lung 66.1% | A549/ATCC NSCLC 87.2% | 786-0 renal 93.4% | COLO 205 colon 96.6%

COC(=O)c1oc2c(C(=O)/C=C/c3ccc(OC)cc3)c(OCCCN3CCCCC3)ccc2c1C
inactive: NCI-H23 lung 22.1% | NCI-H226 lung 89.4% | NCI-H322M lung 17.8% | COLO 205 colon 29.2%
active: HOP-62 NSCLC 1.98% | NCI-H460 lung 4.2% | HOP-92 NSCLC -38.8% | NCI-H522 lung 1.11% | A549/ATCC NSCLC -3.52% | 786-0 renal 1.16%

N#CC(C#N)=C1NC(c2ccccc2)=C(c2ccccc2)C(c2ccccc2Cl)=C1C#N
inactive: NCI-H23 lung 93.5% | NCI-H226 lung 108% | NCI-H322M lung 107% | HOP-62 NSCLC 109% | NCI-H460 lung 111% | HOP-92 NSCLC 109% | NCI-H522 lung 85.5% | A549/ATCC NSCLC 84% | 786-0 renal 97.6% | COLO 205 colon 123%

N#Cc1c(-c2ccc(F)cc2)nc(N/N=C/c2cccc(O)c2)nc1N1CCOCC1
inactive: NCI-H23 lung 99.9% | NCI-H226 lung 100% | NCI-H322M lung 81.4% | HOP-62 NSCLC 92% | NCI-H460 lung 98.3% | HOP-92 NSCLC 64.4% | NCI-H522 lung 69.5% | A549/ATCC NSCLC 82.3% | 786-0 renal 65.1% | COLO 205 colon 73.4%

Cn1cc(-c2ccc3c(c2)ncn3-c2ccc(CC(=O)Nc3cc(C(C)(C)C)on3)cc2)cn1
active: NCI-H322M lung 8.78% | HOP-92 NSCLC 5.11%
inactive: NCI-H23 lung 30.2% | NCI-H226 lung 22.2% | HOP-62 NSCLC 36.2% | NCI-H460 lung 28.5% | NCI-H522 lung 32.8% | A549/ATCC NSCLC 19% | 786-0 renal 17.6% | COLO 205 colon 38.2%

CC1=C/C(=N\N=C2/C=C(C)CC(C)(C)C2)CC(C)(C)C1
inactive: NCI-H23 lung 102% | NCI-H226 lung 106% | NCI-H322M lung 92.7% | HOP-62 NSCLC 90.9% | NCI-H460 lung 104% | HOP-92 NSCLC 92.3% | NCI-H522 lung 81.4% | A549/ATCC NSCLC 88.6% | 786-0 renal 102% | COLO 205 colon 119%

CC(C)(C)c1ccc2oc(=O)n(SC(Cl)(Cl)Cl)c2c1
inactive: NCI-H23 lung 95.1% | NCI-H226 lung 104% | NCI-H322M lung 106% | HOP-62 NSCLC 94.1% | NCI-H460 lung 96.6% | HOP-92 NSCLC 106% | NCI-H522 lung 79% | A549/ATCC NSCLC 97% | 786-0 renal 91.1% | COLO 205 colon 106%
